From PubChem BioAssay
An excerpt weighted towards active compounds, which were near 12% of everything screened.
Pf growth 48h: inhibits P. falciparum growth in the first generation, 48 h. P. falciparum luciferase growth in erythrocytes, 48 h. AID 504832. 5.9% of 310,000 active. Potency, µM (doses to about 28.7 µM), for the others: at the top dose activity change, negative = inhibition, actives largely listed as inhibitors; also: % is scaled to controls: 0 for no effect and ±100 for the full control effect
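Luciferase-expressing parasites in RBCs, 2% Hct / 0.1% parasitemia final; RPMI 1640 + 0.5% Albumax; 37 C, 5% CO2, one generation; luminescence read-out, lower signal = inhibition.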
SARS PLpro yeast: blocks SARS-CoV papain-like protease in a yeast assay. Potency, µM (series often up to 32.9 µM), for inactives: top-dose activity, positive = growth rescue, hits mostly activators. 0.19% of 330,000 active. S. cerevisiae expressing SARS-CoV PLpro, growth rescue; calls by dose curve; also: 0% is about no effect; nearly all actives have a fitted effect of over 55% in size
Pf growth 96h: P. falciparum growth inhibition at 96 hours; P. falciparum luciferase reporter growth, 96 h; Potency, µM (titrated, usually from 28.7 µM), without a hit: top-dose activity change, negative = inhibition, hits mostly inhibitors; 6.9% of 320,000 active; AID 504834; also: % is scaled to controls: 0 for no effect and ±100 for the full control effect
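Infected RBCs, 2% Hct / 0.05% parasitemia final; luciferase-reporter P. falciparum; cpd 96 h, 37 C, 5% CO2; luciferase detection reagent; luminescence.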
Sm TGR inh: blocks Schistosoma mansoni thioredoxin glutathione reductase; Potency, µM (top dose mostly 114 µM), without a hit: at the top dose activity change, negative = inhibition, most hits filed as inhibitors; 3% of 360,000 active; Q962Y6; purified TGR, DTNB reduction, TNB absorbance 405 nm; AID 485364; also: % is scaled to controls: 0 for no effect and ±100 for the full control effect; nearly all actives have a fitted effect of over 60% in size
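Kinetic colorimetric format: TGR-catalysed, NADPH-driven DTNB reduction monitored via TNB absorbance. Enzyme dispensed at 20 nM; compound exposure 15 min at room temperature before reaction start.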
* = called active by the depositor; u = inconclusive; x = not tested or not shown; [ ] = remark or other dose. Unless noted, calls follow the shape of the dose curve; as a rule, active = well fitted curve in the direction sought with a large enough effect; inconclusive = small, poorly fitted or top-dose-only effect, or another doubt; inactive = no such curve, though single readings can be large; an effect the other way counts as inactive or inconclusive. Potency is read from the fitted curve at half-maximal effect.

SMILES	Pf growth 48h	SARS PLpro yeast	Pf growth 96h	Sm TGR inh
C[C@@H]1O[C@@H](OC[C@@H]2O[C@H](Oc3c(-c4ccc(O)cc4)oc4cc(O)cc(O)c4c3=O)[C@@H](O)[C@H](O)[C@H]2O)[C@H](O)[C@H](O)[C@H]1O	x	-9%	x	x
COc1ccc(C2CC(=O)c3c(C)nc(N4CCN(Cc5ccccc5)CC4)nc3C2)cc1OC (stereo unspecified)	8.3µM*	-3%	10µM*	-10%
NNc1nc2c(-c3cccc(C(F)(F)F)c3)nnn2c2ccccc12	6.6µM*	-4%	26%	37%
CCCCC(CC)C(=O)Nc1cc(C(=O)NCc2ccc(C)cc2)ccc1N1CCC2(CC1)CC(c1ccccc1)=NO2 (stereo unspecified)	3.3µM*	-4%	2.1µM*	16%
COc1cc(C)c(CN2CCC(n3nccc3NC(=O)C3CC3)CC2)cc1C	u	9%	13%	9%
CC(=O)C(C)Oc1ccc2c3c(c(=O)oc2c1C)CCCC3 (stereo unspecified)	9.3µM*	-1%	8.3µM*	-1%
O=C(N/N=C/c1c(O)n(C2CCCCC2)c(=S)[nH]c1=O)c1ccccc1	0%	-3%	0%	-30%
O=[N+]([O-])c1ccc(Cl)cc1CNc1ccc(F)c(F)c1	3%	-16%	8.3µM*	-16%
CCc1noc(-c2ccc(N(C)Cc3ccc(OC)cc3)c([N+](=O)[O-])c2)n1	x	x	x	1%
N#Cc1c(-c2ccccc2)cc(-c2ccco2)c(C#N)c1N	4%	4%	x	2.8µM*
CCOc1ccc(CCNC(=O)C2CCN(c3ncnc4c3nc3n4CCCCC3)CC2)cc1	x	x	x	-11%
O=C(Nc1nccs1)c1ccc([N+](=O)[O-])cc1Cl	55%	1%	10µM*	-15%
CC(C)N1CC=C2C(C#N)=C(N)C(C#N)(C#N)C(c3ccccc3)C2C1 (stereo unspecified)	-27%	2%	-7%[5.75 µM]	u
CC(C)NC(=O)C1CCN(c2nc3ccccc3nc2C(F)(F)F)CC1	x	x	x	1%
Cc1ccc(NC(=S)c2nc3ccccc3[nH]2)c(C)c1	17%	-50%	-9%	-26%
O=C(CCN1C(=O)/C(=C/c2ccccc2)SC1=S)NCCc1ccc(O)cc1	-2%	-3%	12µM*	3%
Cc1c(N=Cc2c(O)n(Cc3ccco3)c(=O)c3ccccc23)c(=O)n(-c2ccccc2)n1C	12µM*	-1%	17%	-4%
CCOc1ccccc1OCCCC(=O)Nc1cccc(S(=O)(=O)N2CCOCC2)c1	13µM*	4%	u	-8%
CN1CCN(CC(=O)Nc2ccc(Cl)cc2Cl)CC1	15%	6%	9.3µM*	7%
CCC(C)N(CCNC(=O)c1ccc2c(c1)NC(=O)c1ccccc1S2)C1CCCCC1 (stereo unspecified)	1.9µM*	0%	u	-3%
O=C(CCN1C(=O)/C(=C/c2ccccc2Cl)SC1=S)NCCCN1CCOCC1	u	3%	13µM*	-30%
O=c1c(Cl)c(NCc2ccc(F)cc2)cnn1C12CC3CC(CC(C3)C1)C2	13µM*	-22%	28%	3%
COc1ccc(N2C(N)=NC(N)=NC2(C)C)cc1	0.033µM*	4%	u	5%
CCOCCn1ccc2c(OCC(=O)NCc3ccc(F)cc3)cccc2c1=O	x	x	x	19%
CCc1ccc(CC(=S)N2CCOCC2)cc1	26%	-3%	u	-1%
SMILES	Pf growth 48h	SARS PLpro yeast	Pf growth 96h	Sm TGR inh
N#CCN1CCC(c2cc(-c3ccco3)n[nH]2)CC1	-14%	1%	u	-33%
O=C(Nc1ccc(NC(=O)c2cccs2)cc1)c1ccc(Br)cc1	x	x	x	-7%
CN(C)S(=O)(=O)N1CCC(Oc2cccc(C(=O)N3CCCCCCC3)c2)CC1	u	-1%	-17%	9%
COc1ccc2c(C)c(CCC(=O)NCc3ccc(Cl)cc3)c(=O)oc2c1C	x	x	x	2%
Cc1c(CCC(=O)NCCCn2ccnc2)c(=O)oc2cc3oc4c(c3cc12)CCCC4	10µM*	-2%	u	7%
CC(C)NC(=O)c1ccc(-c2ccc(Cl)c(C(F)(F)F)c2)o1	x	-9%	3.3µM*	-22%
CC(=O)Nc1ccc(NC(=O)c2ncoc2-c2ccco2)cc1	x	x	x	-5%
COc1cc(C2/C(=C(\O)c3ccc4c(c3)CC(C)O4)C(=O)C(=O)N2CCCn2ccnc2)ccc1O (stereo unspecified)	4%	-4%	x	-33%
O=C(Nc1ccccc1)Nc1ccc(Oc2ncnc3cc(Cl)ccc23)nc1	4%	1%	20%	8%
COc1cc(/C=C/C(=O)OCC(=O)Nc2oc(C)c3c(C)n[nH]c(=O)c23)ccc1OC(F)F	u	8%	u	22µM*
CN(Cc1ccncn1)C(=O)CC1C(=O)NCCN1Cc1cccc(Oc2ccccc2)c1 (stereo unspecified)	13%	-1%	u	45µM*
